# ± gives the standard deviation of the averaged measurements. Whole data set: some 33,000 sequences, median “E-score (rank enrichment, -0.5 to 0.5)” near -0.0028, cut for the highest 2% near 0.23. The sample as a whole holds a higher share of the highest values than the screen did.
# Test system: 2Sb-muMax20 (muMax20 with two 1,3-bis(methyl)benzene Cys staples, A13C/A17C and Q88C/A92C, C-terminal Lys)
# Test: PBM 8-mer E-score (E-score (rank enrichment, -0.5 to 0.5)); higher = stronger preferential binding
# Procedure: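 Protein binding microarray (universal PBM chip covering all 10-mers in fixed probe flanks) with chemically synthesized human Max(13-93) bHLH-LZ analogs (not full-length Max) bearing noncanonical residues (hArg, Tha, Aib, Nle at 65) and aromatic Cys staples. Read-out per 8-mer (and its reverse complement): E-score (rank-based enrichment, -0.5 to 0.5) and Z-score of median probe intensity.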
row,Sequence,PBM 8-mer E-score
1,ACCACGCG,0.283 ± 0.02
2,ACGTAGGC,-0.161 ± 0.069
3,GATGTATA,0.0803 ± 0.029
4,ATATATGA,0.203 ± 0.014
5,ATGTAATG,0.155 ± 0.013
6,AGCCCCCA,-0.192 ± 0.049
7,GAGATACA,0.0204 ± 0.028
8,ACCCAAGG,0.0572 ± 0.07
9,GGCGCAAC,-0.0786 ± 0.013
10,TTAATCAA,0.0337 ± 0.0076
11,AGTATTTA,0.195 ± 0.012
12,CATACGTC,-0.00541 ± 0.00038
13,CTTCTCGC,0.0717 ± 0.022
14,CTTAATGA,0.0296 ± 0.046
15,GCGTGATA,0.113 ± 0.028
16,CCTCCACC,0.0772 ± 0.089
17,ACCCAAAA,-0.0026 ± 0.17
18,ATTTTACC,0.147 ± 0.025
19,TCGGACGA,-0.0961 ± 0.011
20,GCACTAGC,0.109 ± 0.017
21,GGACAAAA,0.0253 ± 0.017
22,GGGATCCC,-0.2 ± 0.043
23,GACCCCAC,0.0665 ± 0.09
24,ACTTGGGC,0.0763 ± 0.039
25,CAATAACG,0.105 ± 0.029

row,Sequence,PBM 8-mer E-score
1,ATATGGAA,0.0497 ± 0.036
2,CATACGAG,0.039 ± 0.023
3,AGCCTGCC,-0.0253 ± 0.013
4,ATCACCCG,-0.202 ± 0.044
5,CTGTATTA,-0.0311 ± 0.058
6,CGAGGCCC,-0.00116 ± 0.04
7,AACAGTCC,-0.0613 ± 0.014
8,CCGTAACC,-0.243 ± 0.07
9,ATGTAACG,0.0488 ± 0.0084
10,CCCGCCCG,0.116 ± 0.12
11,AACGCCGT,-0.116 ± 0.032
12,ACATCATA,0.243 ± 0.0089
13,AAACGATA,0.0414 ± 0.058
14,GAAACAAA,0.301 ± 0.065
15,CGGTACCC,-0.133 ± 0.015
16,CAAACGGA,-0.0945 ± 0.0024
17,CAACTCAG,-0.162 ± 0.038
18,CGCCTCCG,-0.115 ± 0.014
19,ATTCATTA,0.114 ± 0.012
20,GGAACACC,-0.18 ± 0.026
21,TAAAGCAA,0.2878 ± 0.0008
22,ACTCCCCA,0.309 ± 0.0089
23,AGCCCCAA,0.2458 ± 0.001
24,CCCCGTAG,-0.0497 ± 0.00093
25,CGTGCATA,0.165 ± 0.016

row,Sequence,PBM 8-mer E-score
1,ATCAGCCC,0.231 ± 0.03
2,ACCGAGAG,-0.0606 ± 0.0036
3,CGGGTTAA,-0.0694 ± 0.12
4,TAAAACAA,-0.00029 ± 0.077
5,CTATCATA,0.149 ± 0.03
6,CAGACACG,-0.0916 ± 0.036
7,AATATATG,0.3 ± 0.004
8,CTGATATA,0.0373 ± 0.023
9,TGACCCCA,0.111 ± 0.032
10,ACCCCAGA,0.156 ± 0.044
11,GTATGAGA,0.0453 ± 0.12
12,TACATGCA,0.181 ± 0.0009
13,ATCTGTCG,0.089 ± 0.014
14,CTAATCCA,0.0132 ± 0.01
15,ACGTGTAT,0.35 ± 0.016
16,ACATACAT,0.273 ± 0.025
17,ATCTTAAC,0.0878 ± 0.048
18,ATAAGAAT,0.104 ± 0.022
19,ATGGATTA,-0.131 ± 0.0052
20,TACATGTA,0.238 ± 0.06
21,ATTCCGTA,-0.178 ± 0.0038
22,ACTGAAAA,0.0674 ± 0.026
23,CACATTGG,-0.033 ± 0.038
24,CGCAGTAA,0.0928 ± 0.087
25,AATGTGGC,0.0323 ± 0.0018

row,Sequence,PBM 8-mer E-score
1,CGAGTCAG,-0.177 ± 0.05
2,CAAACAAA,0.0981 ± 0.0047
3,GTGATCAA,-0.00195 ± 0.013
4,AATGTTGA,0.0172 ± 0.078
5,ACCAATTC,-0.0487 ± 0.032
6,ACCAAAGT,-0.131 ± 0.004
7,ACCCGCCT,0.0215 ± 0.042
8,CCAACGAC,-0.133 ± 0.023
9,AATCACTC,-0.0758 ± 0.076
10,ACCCCATG,0.253 ± 0.019
11,AGAAATGA,-0.0864 ± 0.0095
12,CCACCCTA,0.189 ± 0.0062
13,GTAGGGTA,0.266 ± 0.013
14,ACTAGCCT,0.134 ± 0.035
15,AATGGTAT,0.157 ± 0.044
16,CAAAACGA,0.103 ± 0.0049
17,ACTTTCTC,0.0106 ± 0.018
18,GATTCCCA,-0.109 ± 0.031
19,CCTGAGCC,-0.241 ± 0.074
20,ACTCACTC,0.00443 ± 0.03
21,CCACGCGG,0.323 ± 0.026
22,AATTGCTA,0.268 ± 0.048
23,GCTGCGCA,-0.147 ± 0.022
24,GCACGCAA,-0.108 ± 0.043
25,GCCCCTAA,0.245 ± 0.038

row,Sequence,PBM 8-mer E-score
1,AAACATAT,0.247 ± 0.042
2,ACTATAGC,-0.0113 ± 0.072
3,AGTAAGTC,0.1006 ± 0.00054
4,ACCCTCCA,0.0708 ± 0.031
5,ATGTCCCC,0.0908 ± 0.0075
6,ATATTAAG,0.0865 ± 0.0037
7,GACCCACA,0.0373 ± 0.043
8,CACGTGGA,0.383 ± 0.029
9,ATGGGATA,0.145 ± 0.0055
10,AATCTAGA,-0.047 ± 0.028
11,AGCACGTG,0.431 ± 0.0076
12,AAAACCAC,0.121 ± 0.013
13,AATACGAG,0.239 ± 0.016
14,CTCGCGAA,-0.117 ± 0.028
15,GTCAATAA,0.075 ± 0.025
16,AAATATAA,0.21 ± 0.022
17,GCATAACA,0.251 ± 0.042
18,AGCAGAGG,-0.0143 ± 0.0075
19,ATGTGATA,0.137 ± 0.099
20,AACGTGCC,0.0151 ± 0.03
21,GACGTGTA,-0.0568 ± 0.059
22,GCCCGCCA,0.0111 ± 0.022
23,CTAAGGTC,0.0156 ± 0.022
24,ACAGTGAG,-0.03 ± 0.013
25,ACTTTATA,0.232 ± 0.077

row,Sequence,PBM 8-mer E-score
1,CTATGCGC,-0.0257 ± 0.0089
2,ATATGAAG,-0.0272 ± 0.098
3,AACATAAC,0.202 ± 0.012
4,TAGTGGGA,0.038 ± 0.0028
5,ATACAACG,0.252 ± 0.027
6,AATACAAG,0.243 ± 0.066
7,ACCCTCCT,-0.0718 ± 0.019
8,GCCTGAGC,-0.218 ± 0.037
9,CTTCGTCC,-0.084 ± 0.06
10,ATTCGGCA,-0.0961 ± 0.057
11,GCTATATA,0.173 ± 0.019
12,ACAGAAAC,0.126 ± 0.0055
13,ATAAGAAC,0.239 ± 0.022
14,CCCCGTCA,0.0912 ± 0.04
15,AATATATC,0.19 ± 0.013
16,ATCAATTG,0.257 ± 0.0066
17,CAATAAAA,0.284 ± 0.016
18,GCACACAC,-0.0369 ± 0.062
19,ACGGGTAA,0.0152 ± 0.05
20,CCGCCCCG,0.287 ± 0.1
21,CAATACCC,0.216 ± 0.021
22,CCCCATAA,0.3007 ± 0.003
23,GCTAGAAA,0.197 ± 0.055
24,CCACAGAG,-0.0457 ± 0.076
25,AGTTAATG,0.232 ± 0.025

row,Sequence,PBM 8-mer E-score
1,ATTAGTTG,0.205 ± 0.022
2,TCTCGCCA,0.0619 ± 0.024
3,GTGTTTTA,0.098 ± 0.036
4,CCACGTTA,0.3181 ± 0.0019
5,CAGAAAAA,-0.0726 ± 0.05
6,CCAACGTA,-0.0251 ± 0.052
7,CACAGCAC,-0.0272 ± 0.038
8,GATGGGTA,0.246 ± 0.021
9,AAGGTAAG,-0.0254 ± 0.00071
10,CTAACACA,-0.028 ± 0.069
11,ATGTAGTG,0.156 ± 0.049
12,AGAACAAA,0.13 ± 0.046
13,ACAAAATG,0.238 ± 0.039
14,ATACAAAA,0.296 ± 0.014
15,CCCCCTCA,0.0422 ± 0.049
16,AGAGCAAA,-0.124 ± 0.036
17,GGTATACA,0.105 ± 0.011
18,ACGGACAA,0.0365 ± 0.0016
19,ACGCTCTG,-0.0545 ± 0.0079
20,AATTAAGC,0.121 ± 0.063
21,ACGTACGC,0.0419 ± 0.012
22,AAGGCCGA,-0.0488 ± 0.013

# From the supplement of paper PMC12636033
